For 31 compounds, Z-AUC results are on record in PubChem BioAssay (NCATS).

A short description of the test: qHTS drug screen for cell cycle checkpoint inhibitors in PARPi-resistant BRCA-mutant ovarian cancer cell lines. (AID 1963452). As to conditions: PEO1/OlaR viability, CellTiter-Glo luminescence, 96 h; measured here: PEO4 Z-AUC; stronger effect = lower value. The method, boiled down: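 PEO1, PEO4 and PEO1/OlaR ovarian cancer cells, 600 per well, exposed 96 h at 37C to a dilution series. Viability read by CellTiter-Glo luminescence, normalized to DMSO and empty wells; activity summarized as Z-AUC.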
As for `CC[C@H](C=C[C@@H](C)[C@H]1CC[C@H]2[C@@H]3CC=C4C[C@@H](O)CC[C@]4(C)[C@@H]3CC[C@]12C)C(C)C`, the Z-AUC is 1.84.
For the compound `COc1ccc(-c2ccc3ncc4c(c3c2)n(-c2ccc(N3CCNCC3)c(C(F)(F)F)c2)c(=O)n4C)cn1`, the Z-AUC was -2.26.
In the case of `CC(NCCc1ccc(O)cc1)C(O)c1ccc(O)cc1` (stereo unspecified), the Z-AUC stood at 0.7.
With `Cc1ccc(C(=O)N(CCCN)[C@@H](c2oc3cc(Cl)ccc3c(=O)c2Cc2ccccc2)C(C)C)cc1`, the Z-AUC was -2.5.
For `Cc1ccc(C(=O)N(CCCN)[C@@H](c2nc3cc(Cl)ccc3c(=O)n2Cc2ccccc2)C(C)C)cc1` the value was -2.45.
`Clc1ccc(COC(Cn2ccnc2)c2ccc(Cl)cc2Cl)c(Cl)c1` (stereo unspecified): the Z-AUC was -0.196.
Take `CCCCC[C@H](O)C=C[C@H]1[C@H](O)CC(=O)[C@H]1CC=CCCCC(=O)O`: the Z-AUC worked out at 0.73.
In the case of `C=C1c2cccc(O)c2C(O)=C2C(=O)[C@@]3(O)C(O)=C(C(N)=O)C(=O)[C@@H](N(C)C)[C@@H]3[C@@H](O)[C@H]12` it was -0.502; in that of `O=C1NC(=O)C(c2cnc3ccccn23)=C1c1cn2c3c(cccc13)CN(C(=O)N1CCOCC1)CC2`, -0.9.
For `Nc1ccc(-c2ccc3ncc4ccc(=O)n(-c5cccc(C(F)(F)F)c5)c4c3c2)cn1` the value was -1.55; for `CCCCC(F)(F)[C@@]1(O)CC[C@H]2[C@H](CC(=O)[C@@H]2CCCCCCC(=O)O)O1`, 0.738.
Take `CCC(=O)N1CCN(c2ccc(-n3c(=O)ccc4cnc5ccc(-c6cnc7ccccc7c6)cc5c43)cc2C(F)(F)F)CC1`: the Z-AUC is -1.97.
Consider `C[C@H]1COC2=C1C(=O)C(=O)c1c2ccc2c1CCCC2(C)C`, for which the Z-AUC was 1.41.
With `N#CC(c1ccc(Cl)cc1)c1c(Cl)cc(-n2ncc(=O)[nH]c2=O)cc1Cl` (stereo unspecified), the Z-AUC is -1.22.
For `COc1ccnc(CS(=O)c2nc3ccc(OC(F)F)cc3[nH]2)c1OC` (stereo unspecified), the Z-AUC came out at 1.19.
For `Cc1cc2c(cc1C1(c3ccc(C(=O)O)cn3)CC1)C(C)(C)CCC2(C)C` the value was 0.601.
In the case of `CN1CCN2c3ncccc3Cc3ccccc3C2C1` (stereo unspecified) it was 0.472.
For `O=C(NCCCCN1CCOCC1)c1cc2ccccc2o1` the value was 1.23; for `COc1cc2c(cc1OC)CC(=O)N(CCCN(C)C[C@H]1Cc3cc(OC)c(OC)cc31)CC2`, 0.443.
Consider `CC(C)C[C@@H](N)[C@H](O)C(=O)N[C@H](C(=O)N[C@H](C(=O)N[C@@H](CC(=O)O)C(=O)O)C(C)C)C(C)C`, for which the Z-AUC is -0.277.
In the case of `CS(=O)(=O)c1ccc(C2=C(c3ccccc3)C(=O)OC2)cc1` it was 0.0438; in that of `Cc1nc2c([nH]1)CCN(C(=O)c1ccc(NC(=O)c3ccccc3-c3ccccc3)cc1)c1ccccc1-2`, 0.851; in that of `CN(C)CCN(C)C(=O)c1ccc(NC(=O)Nc2ccc(-c3nc(N4CCOCC4)c4ccn(CC(F)(F)F)c4n3)cc2)cc1`, -1.82.
`CCC[C@H](Nc1nc(-c2ccc(NC(=O)NCC)c(OC)c2)ncc1C)c1cccnc1`: the Z-AUC is -3.47.
In the case of `O=C(O)c1nc(=O)[nH]c(=O)[nH]1` it was -0.258; in that of `CCCCOCCOc1nc(-c2ccc(C(=O)O)c(F)c2)sc1C`, 0.696.
For `NS(=O)(=O)c1cc(Cl)c(Cl)c(S(N)(=O)=O)c1` the value was 0.359; for `N#Cc1c(N(CC(=O)O)CC(=O)O)sc(C(=O)O)c1CC(=O)O`, 0.481; for `Cc1cc(NC(=O)Nc2ccc(N(C)C)cc2)c2cc(F)cc(F)c2n1`, -0.472.
In the case of `O=C(O)Cc1cccc(OCCCN(Cc2cccc(C(F)(F)F)c2Cl)CC(c2ccccc2)c2ccccc2)c1` it was 0.165; in that of `CN1C(=O)C[C@H](C(=O)N[C@@H](Cc2cnc[nH]2)C(=O)N2CCC[C@@H]2C(N)=O)NC1=O`, 1.02.
